Laboratory results as given in PubChem BioAssay AID588727 (Southern Research Specialized Biocontainment Screening …, 2011).
About 450 (0.13%) of roughly 350,000 compounds were called active. The rule behind the calls is not given here. A selection follows. Entries with a potency or affinity are not part of this list.

Experiment: inhibitors of VEEV TC-83 cytopathic effect, confirmation, Vero cells (AID 588727)
Settings: VEEV TC-83 cytopathic effect inhibition, at 20 µM; stronger effect = higher value unless noted
With `COc1ccc(C)cc1NC(=O)CCN1CCN(C/C=C/c2ccccc2)CC1` the inhibition was “inactive”.
In the case of `CCc1ccc(N2CC(O)(c3cccs3)[N+]3=C2SCCC3)cc1` (stereo not drawn), the inhibition is reported as 3.66% (inactive).
For `C[N+]1=C2CCCCCN2C(O)(c2ccccc2)C1` (stereo not drawn), the inhibition was “inactive”.
In the case of `Cc1ccccc1N1CC(O)(c2cccs2)[N+]2=C1CCCC2` (stereo not drawn), the inhibition is reported as 1.35% (inactive).
For `OC1(c2cccs2)CN(c2ccc(Cl)cc2)C2=[N+]1CCCS2` (stereo not drawn), the inhibition was 0.66% (inactive).
For `COc1ccc2oc(C(=O)NCC3CCCO3)c(C)c2c1` (stereo not drawn), the inhibition was 5.81% (inactive).
With `COc1ccc(CCNC(=O)CSc2nccc(=O)[nH]2)cc1OC` the inhibition was “inactive”.
In the case of `COc1ccccc1N/N=C(\C#N)C(=N)N1CCOCC1`, the inhibition is reported as 1.39% (inactive).
With `COc1ccc(Nc2cc(C(=O)NCCCN3CCN(C)CC3)c3ccccc3n2)cc1OC` the inhibition was 0.68% (inactive).
For `COc1ccc(Nc2cc(C(=O)NCCCN3CCN(C)CC3)c3ccccc3n2)cc1`, the inhibition was 0.57% (inactive).
With `O=C(NCc1ccccc1Cl)C(=O)NCC(c1ccco1)N1CCOCC1` (stereo not drawn) the inhibition was “inactive”.
For `Cc1c(NC(=O)CSCc2ccccc2)cccc1C(=O)O`, the inhibition was 0.57% (inactive).
With `Cc1ccc(CSCC(=O)Nc2ccccc2F)cc1` the inhibition was 1.09% (inactive).
For `COCCCNC(=S)NCCc1ccc(F)cc1`, the inhibition was 0.69% (inactive).
For `COc1ccc(NCC(=O)N/N=C2\CCCC(C)C2)cc1` (stereo not drawn), the inhibition was 0.09% (inactive).
For `C=CCN=c1scc(-c2ccccc2)n1/N=C/c1ccccn1`, the inhibition was 12% (inactive).
For `C=CCN=c1scc(-c2ccc(F)cc2)n1/N=C/c1ccccn1`, the inhibition was 7.98% (inactive).
For `CC(=O)OCC1OC(n2cc(F)c(=O)[nH]c2=O)C(OC(C)=O)C1OC(C)=O` (stereo not drawn), the inhibition was 5.22% (inactive).
With `C[C@H]1O[C@@H](n2cc(F)c(=O)[nH]c2=O)[C@H](O)[C@@H]1O` the inhibition was 6.89% (inactive).
In the case of `Cc1ccnc(NC(=O)CCC(=O)N(CC(=O)NCc2ccc(F)cc2)CC2CCCO2)c1` (stereo not drawn), the inhibition is reported as 0.42% (inactive).
With `COc1ccccc1-c1cn[nH]c1-c1ccc(OCc2ccc(F)cc2)cc1O` the inhibition was 3.76% (inactive).
In the case of `c1ccc(-c2cn(-c3ccccc3)c3ncnc(NCCCN4CCOCC4)c23)cc1`, the inhibition is reported as 9.07% (inactive).
With `OCCOCCNc1ncnc2c1c(-c1ccccc1)cn2-c1ccccc1` the inhibition was 10.9% (inactive).
In the case of `COc1ccc(NC(=O)CN2CCCCC2)cc1S(=O)(=O)N1CCCCC1`, the inhibition is reported as 0.88% (inactive).
With `NC(=O)CC(NC(=O)Cc1cccc2ccccc12)c1ccc(NCc2ccc(F)c(F)c2)c([N+](=O)[O-])c1` (stereo not drawn) the inhibition was 0.49% (inactive).
With `CNC(=O)/C(C#N)=C/c1cn(CC(=O)OC)c2ccccc12` the inhibition was 0.69% (inactive).
For `COc1cc2cc(C(=O)O)[nH]c2c(OC)c1OC`, the inhibition was 0.1% (inactive).
With `COc1ccc(OC)c2[nH]c(C(=O)N3CCC(C(=O)O)CC3)cc12` the inhibition was 0.69% (inactive).
With `COC(=O)c1cc(S(=O)(=O)N2CCN(c3ccc([N+](=O)[O-])cc3)CC2)c[nH]1` the inhibition was 3.14% (inactive).
In the case of `O=S(=O)(/C=C/c1ccccc1)Oc1ccccc1`, the inhibition is reported as “inactive”.
With `COc1ccccc1Nc1ncnc2c1c(C)c(C)n2CCO` the inhibition was 0.65% (inactive).
For `Cc1c(C)n(CCCN(C)C)c2ncnc(Nc3ccccc3)c12`, the inhibition was 1.72% (inactive).
In the case of `CCOc1ccc(NC(=O)CN(C)C(=O)CCC2CCCCC2)cc1OCC`, the inhibition is reported as 2.6% (inactive).
In the case of `NNc1nc(-c2ccccc2Cl)c2cc(Br)ccc2n1`, the inhibition is reported as 1.08% (inactive).
For `O=C(CCC1CCCN(C(=O)CCN2CCCCC2=O)C1)NCc1ccccc1F` (stereo not drawn), the inhibition was 0.405% [measured here: 10K pilot screen inhibition, stronger effect = higher value] and the outcome was “inactive”.
With `C=CCN1C(=O)c2ccc(C(=O)NCCc3ccc(OC)c(OC)c3)cc2C1=O` the inhibition was 0.34% (inactive).
With `CC1CCCCC1NC(=O)COCc1cc(-c2cccs2)on1` (stereo not drawn) the inhibition was “inactive”.
With `Cc1cc(C(=O)Cn2nnc3ccccc3c2=O)c(C)n1-c1c(C)n(C)n(-c2ccccc2)c1=O` the inhibition was “inactive”.
In the case of `COc1ccc(-n2c(C)cc(C(=O)Cn3nnc4ccccc4c3=O)c2C)cc1`, the inhibition is reported as 1.42% (inactive).
With `CC1Sc2ccc(S(=O)(=O)CCC(=O)N3CCCC3)cc2NC1=O` (stereo not drawn) the inhibition was 2.36% (inactive).
For `O=C(CSc1nc(-c2ccccc2Cl)ns1)c1ccc(Cl)cc1`, the inhibition was 1.15% (inactive).
With `COC(=O)c1ccc(N/C(=N/S(=O)(=O)c2ccccc2)c2ccccc2)cc1` the inhibition was 1.58% (inactive).
In the case of `CCC(C)N=Cc1c(Nc2ccccc2)nc2c(C)cccn2c1=O` (stereo not drawn), the inhibition is reported as “inactive”.
For `CCCC[C@H]1COCCS(=O)(=O)N1Cc1cccc([N+](=O)[O-])c1`, the inhibition was “inactive”.
In the case of `O=C(NCc1cccnc1)/C(=C/c1ccc(-c2cccc(Cl)c2)o1)S(=O)(=O)c1ccccc1`, the inhibition is reported as 9.73% (inactive).
In the case of `O=C(NCc1cccnc1)/C(=C\c1ccc(-c2ccc(Cl)c(Cl)c2)o1)S(=O)(=O)c1ccccc1`, the inhibition is reported as 0.29% (inactive).
With `O=C(Cc1ccc(Br)cc1)NC1CCCc2ccccc21` (stereo not drawn) the inhibition was 3.28% (inactive).
In the case of `O=C(NC1CCCc2ccccc21)c1ccc(Br)cc1` (stereo not drawn), the inhibition is reported as 0.82% (inactive).
With `O=C(CCNC(=O)c1ccccc1)NC1CCCc2ccccc21` (stereo not drawn) the inhibition was “inactive”.
With `O=C(CCNC(=O)c1ccc([N+](=O)[O-])cc1)NC1CCCc2ccccc21` (stereo not drawn) the inhibition was 9.16% (inactive).
With `CC(SCC(=O)Nc1ccccc1Br)c1nc2ccccc2c(=O)[nH]1` (stereo not drawn) the inhibition was “inactive”.
In the case of `CCCOc1ccc(C(=O)Nc2cc(S(=O)(=O)N3CCOCC3)ccc2N2CCOCC2)cc1`, the inhibition is reported as 6.81% (inactive).
For `CC(=O)c1ccc(S(=O)(=O)N2CCN(C(=O)c3ccc(-n4nc(C)c(Cl)c4C)cc3)CC2)cc1`, the inhibition was 2.19% (inactive).
For `O=[N+]([O-])c1cccc(/C=C/c2ccncc2)c1`, the inhibition was “inactive”.
With `O=[N+]([O-])c1cccc(/C=C/c2ccccn2)c1` the inhibition was 0.25% (inactive).
In the case of `O=C(CCNS(=O)(=O)c1cccc(Cl)c1)OCC(=O)N1CCN(C(=O)c2ccco2)CC1`, the inhibition is reported as 0.85% (inactive).
In the case of `O=C(CC1SC(N2CCOCC2)=NC1=O)Nc1ccccc1Cl` (stereo not drawn), the inhibition is reported as 2.68% (inactive).
With `C=CCN1C(c2ccc(Br)cc2)=CS/C1=C(\C#N)c1nnc(N2CCOCC2)n1-c1ccccc1` the inhibition was 11.4% (inactive).
For `Cc1ccccc1CC1SC(N=C(N)N)=NC1=O` (stereo not drawn), the inhibition was 1.59% (inactive).
For `CC(=O)/C(C#N)=C1\NC(=O)C(Cc2cc(Cl)ccc2Cl)S1` (stereo not drawn), the inhibition was 3.03% (inactive).
With `O=C1N/C(=N\c2ccccn2)SC1Cc1ccccc1Cl` (stereo not drawn) the inhibition was 4.16% (inactive).
In the case of `Cc1ccccc1CC1SC(N)=NC1=O` (stereo not drawn), the inhibition is reported as 1.28% (inactive).
